Measurements as given in PubChem BioAssay (Tox21).
Several values for one entry are separate records, joined by “and”; a condition that tells them apart may be missing. Equal entries are not always repeated. Results filed as inconclusive are left out. A call without a number means that no potency is given here. Activity calls are given as the source filed them. Calls come from the whole dose curve; as a rule, active = well fitted activation curve with a large enough effect in the repeat runs; inconclusive = weak or mixed curves; inactive = no such curve, though single readings can be large or run the other way.

target: Aryl hydrocarbon receptor (Homo sapiens) (UniProt P35869); assay: qHTS assay to identify small molecule that activate the aryl hydrocarbon receptor (AhR) signaling pathway (AID 743085); conditions: HepG2 AhR-luc (HG2L7.5c1), luciferase, 24 h; series mostly up to 70.3 µM; note: nearly all actives have a fitted effect of over 15% in size;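 for activation: HG2L7.5c1 human HepG2 liver cells with stably integrated DRE-driven firefly reporter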
Description: U.S. Tox21 Program National Center for Advancing Translational Sciences [NCATS] NIH Chemical Genomics Center [NCGC] U.S. Environmental Protection Agency [EPA] National Institutes of Environmental Health Sciences [NIEHS] National Toxicology Program [NTP] U.S. Food and Drug Administration [FDA] Tox21 Assay overview: The Aryl hydrocarbon Receptor (AhR), a member of the family of basic helix-loop-helix transcription factors, is crucial to adaptive responses to environmental changes. AhR mediates cellular responses to environmental pollutants such as aromatic hydrocarbons through induction of phase I and II enzymes but also interacts with other nuclear receptor signaling pathways. A cell based HepG2-AhR-luc assay (HG2L7.5c1 cell line, developed by Dr. Michael S. Denison, University of California at Davis, was used to assess the activation of AhR. HepG2 (human hepatocellular carcinoma) cells were stably transfected with an Ah receptor-responsive firefly luciferase reporter gene plasmid containing 20 dioxin responsive elements and luciferase reporter gene. Increased luciferase activity can be used to identify the compounds that induce AhR activation.
Tox21 Assay Protocol Summary: 4000 cells in 5 uL/well were dispensed into white wall/solid bottom 1536-well plates using a Multidrop Combi (Thermo Fisher Scientific Inc., Waltham, MA) dispenser. After the assay plates were incubated at 37C for 5 h, 23 nL of compound or DMSO vehicle was transferred to the assay plates by a pintool station (Kalypsys, San Diego, CA). The plates were incubated at 37C for 24 hr. After 1 ul/well of CellTiter-Fluor reagent (Promega, Madison, WI) was added into the assay plates using a Flying Reagent Dispenser (FRD) (Aurora Discovery, CA), the assay plates were incubated at 37C for 30 min. The fluorescence intensity in the plates was measured using a ViewLux plate reader (PerkinElmer, Shelton, CT), followed by the addition of 4 uL of ONE-Glo Luciferase Assay reagent (Promega) using an FRD (Aurora Discovery). After the assay plates were incubated at room temperature for 30 min, luminescence intensity was measured using a ViewLux plate reader (Perkin Elmer).
Potency is the fitted concentration of half-maximal effect.

Sequence of Aryl hydrocarbon receptor (Homo sapiens) (P35869 whole entry, looked up): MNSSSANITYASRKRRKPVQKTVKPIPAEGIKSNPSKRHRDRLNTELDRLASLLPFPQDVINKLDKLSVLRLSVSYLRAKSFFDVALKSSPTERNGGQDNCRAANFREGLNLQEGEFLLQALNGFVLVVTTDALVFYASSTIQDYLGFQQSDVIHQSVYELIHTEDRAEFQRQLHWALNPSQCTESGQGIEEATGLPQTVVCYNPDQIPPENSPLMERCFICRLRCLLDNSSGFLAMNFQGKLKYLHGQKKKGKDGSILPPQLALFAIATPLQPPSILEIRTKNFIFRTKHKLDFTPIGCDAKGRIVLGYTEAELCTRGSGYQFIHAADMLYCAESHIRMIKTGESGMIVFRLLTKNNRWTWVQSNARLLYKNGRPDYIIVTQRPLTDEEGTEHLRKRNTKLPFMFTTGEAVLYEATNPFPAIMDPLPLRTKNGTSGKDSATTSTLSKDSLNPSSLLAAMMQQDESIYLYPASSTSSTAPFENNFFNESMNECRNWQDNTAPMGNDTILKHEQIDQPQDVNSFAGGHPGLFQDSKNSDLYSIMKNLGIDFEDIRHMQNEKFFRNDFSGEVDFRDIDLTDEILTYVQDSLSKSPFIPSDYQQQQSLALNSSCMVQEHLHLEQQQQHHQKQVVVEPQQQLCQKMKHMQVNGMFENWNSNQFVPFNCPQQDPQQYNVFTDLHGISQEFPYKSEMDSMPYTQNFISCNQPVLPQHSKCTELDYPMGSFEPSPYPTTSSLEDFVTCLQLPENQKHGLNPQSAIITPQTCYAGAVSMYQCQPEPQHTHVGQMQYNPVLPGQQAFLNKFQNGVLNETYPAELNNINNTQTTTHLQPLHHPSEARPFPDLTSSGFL

Cn1cc[n+](C)c1 (tested in a mixture with another compound) was tested. Which Potency did it give?
Its Potency is “inactive”.

For CCCCCC[N+](=O)[O-], which Potency is on record?
The Potency was “inactive”.

Which Potency does the source give for CCCC(Cn1cncn1)c1ccc(Cl)cc1Cl (stereo not given) here?
Its Potency is “inactive”.

Which Potency does the source give for O=C(O)C(F)(F)C(F)(F)C(F)(F)C(F)(F)C(F)(F)C(F)(F)C(F)(F)C(F)(F)C(F)(F)C(F)(F)F here?
Its Potency is “inactive”.

Which Potency does the source give for C=COC(C)=O here?
Its Potency is “inactive”.

With COP(=S)(Oc1cc(Cl)c(Br)cc1Cl)c1ccccc1 (stereo not given) as the compound, how does the Potency read?
The Potency was 27.3 µM (active).

With COC(N)=O as the compound, how does the Potency read?
Its Potency is “inactive”.

CCOP(=O)(OCC)Oc1ccc([N+](=O)[O-])cc1 was tested. Which Potency did it give?
Its Potency is “inactive”.

With CCCC(=O)Cl as the compound, how does the Potency read?
The Potency was “inactive”.

How did the Potency turn out when O=C(CBr)OCc1ccccc1 was run?
The Potency was “inactive”.

With COC1=CC(=O)O[C@@H](CCc2ccccc2)C1 as the compound, how does the Potency read?
Its Potency is “inactive”.

With CCCCN(N=O)C(=N)N[N+](=O)[O-] as the compound, how does the Potency read?
Its Potency is “inactive”.

For C=CC[C@]1(O)CC[C@H]2[C@@H]3CCC4=CC(=O)CCC4=C3C=C[C@@]21C, which Potency is on record?
Its Potency is 5.96 µM (active).

For CCOC(=O)[C@]1(c2ccccc2)Oc2ccccc2[C@@H]1N, which Potency is on record?
The Potency was “inactive”.

N#Cc1cc(I)c(O)c(I)c1 was tested. Which Potency did it give?
The Potency was “inactive”.

Which Potency does the source give for O=C(OC1CCCCC1)c1ccccc1C(=O)OC1CCCCC1 here?
Its Potency is “inactive”.

CCC(COC(=O)c1cc(OC)c(OC)c(OC)c1)(c1ccccc1)N(C)C (stereo not given) was tested. Which Potency did it give?
Its Potency is “inactive”.

CN(C)c1ccc(N(C)C)cc1 was tested. Which Potency did it give?
Its Potency is 61.3 µM (active).

Cc1ccc(-c2c(Cl)nc(C#N)n2S(=O)(=O)N(C)C)cc1 was tested. Which Potency did it give?
The Potency was “inactive”.

With O=C(NC(=O)c1c(F)cccc1F)Nc1ccc(OC(F)(F)C(F)OC(F)(F)F)c(Cl)c1 (stereo not given) as the compound, how does the Potency read?
Its Potency is “inactive”.

How did the Potency turn out when O=C1CN=C(c2ccccc2)c2cc(Cl)ccc2N1CC1CC1 was run?
The Potency was “inactive”.

For Brc1ccc(Oc2ccccc2)cc1, which Potency is on record?
Its Potency is “inactive”.

For CCOP(O)OCC, which Potency is on record?
Its Potency is “inactive”.

Clc1cccc2ccccc12 was tested. Which Potency did it give?
Its Potency is “inactive”.

With CCOP(=S)(OCC)SCSCC as the compound, how does the Potency read?
Its Potency is “inactive”.

How did the Potency turn out when CCOC(=O)COc1cc(-c2nn(C)c(OC(F)F)c2Cl)c(F)cc1Cl was run?
Its Potency is 19.3 µM (active).

CC(C)(Cl)[N+](=O)[O-] was tested. Which Potency did it give?
Its Potency is “inactive”.

For O=[N+]([O-])c1ccc(F)c([N+](=O)[O-])c1, which Potency is on record?
Its Potency is “inactive”.

Which Potency does the source give for Clc1cccc(SC2CCNCC2)n1 here?
Its Potency is “inactive”.

How did the Potency turn out when CCC(Br)(CC)C(=O)NC(N)=O was run?
Its Potency is “inactive”.

How did the Potency turn out when O=C(CBr)c1ccccc1 was run?
The Potency was “inactive”.

CCCN(CCCl)c1c([N+](=O)[O-])cc(C(F)(F)F)cc1[N+](=O)[O-] was tested. Which Potency did it give?
Its Potency is “inactive”.

With C=CCOC(C)=O as the compound, how does the Potency read?
Its Potency is “inactive”.

[CH3][Sn]([CH3])([Cl])[Cl] was tested. Which Potency did it give?
The Potency was “inactive”.

Which Potency does the source give for NCCCNCCCN here?
Its Potency is “inactive”.

CCOP(=S)(OCC)Oc1nc(Cl)c(Cl)cc1Cl was tested. Which Potency did it give?
Its Potency is 27.4 µM (active) and 10.9 µM (active).

CCN(C)N=O was tested. Which Potency did it give?
The Potency was “inactive”.

For O=C(O)c1ccccc1C(=O)Nc1cccc2ccccc12, which Potency is on record?
Its Potency is 13.7 µM (active).

Which Potency does the source give for CCCCCCCCCCOC(=O)c1ccccc1C(=O)OCCCCCCCCCC here?
The Potency was “inactive”.

C=CC(=O)OCC(C)O (stereo not given) was tested. Which Potency did it give?
The Potency was “inactive”.
